The record followed here is PubChem BioAssay AID504652 (National Center for Advancing Translational Sciences (NCATS), 2011).

Several values for one entry are separate records, joined by “and”; a condition that tells them apart may be missing. Equal entries are not always repeated. Among all 360,000 compounds or so, about 11,000 (3.1%) were called active. The sample holds actives, similar compounds and a random draw of the others, so the mix is not that of the screen. Rule as the data show it: active = activity change below about -30%; inactive = the rest. Some compounds were tested as several samples or in several runs, with calls that do not always agree.
% is scaled to controls: 0 for no effect and ±100 for the full control effect.

D(1A) dopamine receptor (Homo sapiens), sequence (P21728 whole entry, looked up): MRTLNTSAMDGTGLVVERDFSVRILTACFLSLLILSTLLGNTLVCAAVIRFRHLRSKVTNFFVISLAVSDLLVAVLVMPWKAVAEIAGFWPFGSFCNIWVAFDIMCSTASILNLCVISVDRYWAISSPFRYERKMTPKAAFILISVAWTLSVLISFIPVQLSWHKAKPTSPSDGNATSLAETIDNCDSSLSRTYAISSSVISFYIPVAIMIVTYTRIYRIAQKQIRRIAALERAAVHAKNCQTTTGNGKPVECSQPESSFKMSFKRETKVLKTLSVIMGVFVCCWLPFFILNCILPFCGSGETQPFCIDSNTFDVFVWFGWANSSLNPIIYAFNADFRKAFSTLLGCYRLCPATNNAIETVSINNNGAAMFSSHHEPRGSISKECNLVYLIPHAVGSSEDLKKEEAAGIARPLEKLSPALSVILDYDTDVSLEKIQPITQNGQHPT

For the assay, the target named is D(1A) dopamine receptor (Homo sapiens) (UniProt P21728). Briefly: Antagonist of Human D 1 Dopamine Receptor: qHTS. The following applies: HEK293 TREx D1 cells, calcium flux, dopamine EC80; at 10 µM; stronger effect = lower value. The method in brief:
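After overnight tetracycline induction at 30 C, force-coupled D1 HEK293 cells took up a no-wash calcium dye at room temperature. Compounds were added and monitored 180 s, and the response to EC80 dopamine was then recorded.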
(Quantitative high-throughput screening tests each substance at several concentrations.)
Turning to `CC(C)N(Cc1ccccc1)C(=S)Nc1ccc(OC(F)F)cc1`, the activity change, negative = inhibition is -4.75% (inactive).
The result for `COc1ccc(/C=C/C(=O)Nc2c(C)nn(C)c2C)cc1COc1ccc(Br)cc1` reads 9.14% (inactive); that for `CS(=O)(=O)c1ccc(-c2nnc(NC(=O)c3ccc4c(c3)OCCO4)o2)cc1`, -10.1% (inactive).
The result for `COc1ccc(C2SCCN2S(=O)(=O)c2ccccc2)cc1OC` (stereo unspecified) reads -1.77% (inactive).
The result for `N#Cc1nc(/C=C/c2ccc(F)cc2)oc1NCc1ccc(F)cc1` reads 4.43% (inactive); that for `CCCN1CN=C(NS(=O)(=O)c2ccc(NC(C)=O)cc2)NC1`, -3.05% (inactive); that for `COc1ccc(-n2c(SCC(=O)NCc3ccco3)nnc2-c2c[nH]c3ccccc23)cc1`, -90% (active).
As for `CCOC(=O)CN1C(C(=O)c2ccccc2)=C(OC(=O)C(C)(C)C)c2ccccc2S1(=O)=O`, the activity change, negative = inhibition is -13.9% (inactive).
The result for `O=S(=O)(Nc1ccc2nc(-c3cccc(Cl)c3)oc2c1)c1ccccc1` reads 2.59% (inactive); that for `Cc1ccc(NC2=C(c3ccc(C(F)(F)F)cc3)C(=O)c3ccccc32)cc1F`, -32.9% (active).
The same measure for `CCc1ccccc1NC(=O)N1CCC2(CC1)Oc1ccccc1C(=O)N2Cc1ccccc1F`: -12.2% (inactive); for `CCN(CC)S(=O)(=O)c1ccc(C(=O)N=c2sc3cccc(OC)c3n2C)cc1`: -7.05% (inactive).
For `Cc1nnc(SC(C)C(=O)Nc2ccc(S(=O)(=O)NC3CCCCC3)cc2)s1` (stereo unspecified), the activity change, negative = inhibition is -34.5% (active).
Take `COc1ccc(N(CC(=O)NC2CCCCC2)S(=O)(=O)c2c(C)[nH]c(=O)[nH]c2=O)cc1`: the activity change, negative = inhibition is -34% (active).
Take `CCc1cccc(NC(=O)CCC(=O)O)c1`: the activity change, negative = inhibition is -45.7% (active).
Consider `Cc1ccc2nc(COc3ccc(N(C)S(=O)(=O)c4ccccc4)cc3)cc(=O)n2c1`, for which the activity change, negative = inhibition is -32.1% (active).
`CCOC(=O)c1c(N)n(-c2cccc(C)c2C)c2nc3ccccc3nc12`: the activity change, negative = inhibition was -1.89% (inactive).
The same measure for `O=C(CSCc1cnn(-c2ccccc2)c1-n1cccc1)NCc1ccc(Cl)cc1`: 5.55% (inactive).
On to `CC1=C(c2ccc(Cl)cc2)S(=O)(=O)N=C1N1CCN(c2cc(C)ccc2C)CC1`, for which the activity change, negative = inhibition is 3.21% (inactive).
On to `CC(C)c1ccc(C2CC(=O)N3CN(C4CCCCC4)CSC3=C2C#N)cc1` (stereo unspecified), for which the activity change, negative = inhibition is -4.95% (inactive).
In the case of `CCCCCn1c(=O)[nH]c2cc(C(=O)Nc3cc(C)cc(C)c3)ccc2c1=O`, the activity change, negative = inhibition is -6.59% (inactive).
With `Cc1ccc2nc(/C(C#N)=C/c3ccccc3F)[nH]c2c1`, the activity change, negative = inhibition is 2.38% (inactive).
The result for `O=C(c1ccc(Cl)c(Cl)c1)N1CCCC1` reads -10.9% (inactive); that for `COCc1ccc(C(=O)N2CCc3c([nH]c4ccccc34)C2c2ccccn2)s1` (stereo unspecified), -33.8% (active).
In the case of `Cc1cc(C)c2nc(N(CCN(C)C)C(=O)/C=C/c3cccs3)sc2c1`, the activity change, negative = inhibition was 6.71% (inactive).
`CN(C)CCCn1c(SCc2ccc(Cl)cc2)nnc1-c1ccncc1`: the activity change, negative = inhibition was 10.2% (inactive).
The result for `CCOc1cccc(NC(=O)c2ccc(F)c(S(=O)(=O)N(CC)c3cccc(C)c3)c2)c1` reads 16.1% (inactive); that for `Cc1ccccc1-n1c(=O)c2ccccc2n(Cc2ccc(F)cc2)c1=O`, 8.59% (inactive); that for `Fc1ccccc1CNC(=S)Nc1ccc(Cl)cc1`, -38.1% (active).
The result for `CCCSC(=S)NC1CCS(=O)(=O)C1` (stereo unspecified) reads -7.48% (inactive); that for `Cc1cc(F)ccc1NC(=S)NCCc1ccccc1`, -15.6% (inactive); that for `Cc1cccc(N2CCN(C(=O)c3ccc4c(c3)CCN4S(=O)(=O)c3ccccc3)CC2)c1C`, -15.6% (inactive).
As for `CCOC(=O)c1cc(NC(=O)c2ccc(F)cc2)c(=O)n2c1oc1ccccc12`, the activity change, negative = inhibition is 0.884% (inactive).
The result for `O=S(=O)(Nc1cccc2cccnc12)c1cccc2cccnc12` reads -7.95% (inactive); that for `COc1ccc(CNc2cc(C)cc(C)c2)cc1OC`, -45.1% (active); that for `CC(Oc1ccc(F)cc1F)C(=O)/C=C/N(C)C` (stereo unspecified), 2.85% (inactive).
As to `Nc1nnn(CC(=O)N/N=C/c2ccc(O)cc2)n1`, the activity change, negative = inhibition was -2.2% (inactive).
As for `COCCNC(=O)c1ccc(S(=O)(=O)c2ccc(Cl)cc2)c(NC(C)=O)c1`, the activity change, negative = inhibition is -3.29% (inactive).
The same measure for `CC1CCN(S(=O)(=O)c2ccc3c(c2)N(CC(=O)NCCc2ccccc2)C(=O)CO3)CC1`: 1.55% (inactive); for `CCN(CC)S(=O)(=O)c1ccc2c(c1)N(CC(=O)NCC(C)c1ccccc1)C(=O)CO2` (stereo unspecified): 6.95% (inactive).
For the molecule `COc1ccc(Br)cc1CNC(=O)c1cc(=O)[nH]c2ccc(S(=O)(=O)N3CCCC3)cc12`, the activity change, negative = inhibition is 2.78% (inactive).
Turning to `Cc1ccccc1CNC(=O)C1CCCN(S(=O)(=O)N(C)c2ccc(F)cc2)C1` (stereo unspecified), the activity change, negative = inhibition was -10.3% (inactive).
`Cc1ccccc1C(=O)NCc1nc(-c2ccc(Cl)cc2)no1`: the activity change, negative = inhibition was -7.49% (inactive).
The same measure for `CCC(=O)N1CCc2cc(S(=O)(=O)NC(Cc3ccccc3)C(=O)NCc3ccc(C)cc3)ccc21` (stereo unspecified): 20.6% (inactive); for `COc1ccccc1CNS(=O)(=O)c1ccc2c(c1)NC(=O)CS2`: 7.86% (inactive).
The same measure for `O=C(NC1CCN(Cc2ccccc2)CC1)c1ccc(Oc2cc(Cl)cc(Cl)c2)o1`: -10.1% (inactive); for `O=C(CC(c1cccs1)N1Cc2ccccc2C1=O)Nc1ccc(F)c(F)c1` (stereo unspecified): -0.399% (inactive).
On to `CCOC(=O)C1CCCN(CC(=O)Nc2cc(C)c3c(=O)oc4ccccc4c3n2)C1` (stereo unspecified), for which the activity change, negative = inhibition is -9.54% (inactive).
Take `Cc1n[nH]c(C)c1S(=O)(=O)N1CCCC(C(=O)Nc2ccc(Br)cc2)C1` (stereo unspecified): the activity change, negative = inhibition was 2.22% (inactive) and -57.1% (active).
For the molecule `CSc1ccccc1C(=O)Nc1cccc(C(C)=O)c1`, the activity change, negative = inhibition is -13.7% (inactive).
The result for `Brc1cccc(-c2nnn3c2nc(NC2CCCCC2)c2ccccc23)c1` reads 11.9% (inactive); that for `S=C(NCC1COc2ccccc2O1)Nc1ccc(Br)cc1` (stereo unspecified), -47.7% (active); that for `Cc1cc(OCC(=O)NCC2(N(C)C)CCCCC2)cc(C)c1Cl`, 1.84% (inactive).
The result for `COc1ccc(Cn2c(=O)c3oc4ccccc4c3n(CC(=O)Nc3ccc(F)cc3F)c2=O)cc1` reads -7.86% (inactive); that for `CCOC(=O)c1ccc(NC(=O)CCS(=O)(=O)c2ccc3c(c2)oc(=O)n3C)cc1`, -34.1% (active); that for `Cc1cccc(NC(=O)Cn2c(=O)n(CCC(C)C)c(=O)c3cccnc32)c1`, 38.2% (inactive).
